Compound activity from PubChem BioAssay.
An excerpt weighted towards active compounds, which were near 0.68% of everything screened.
ugtP null kill = compounds lethal to S. aureus RN4220 ugtP deletion mutant; AID 1259309; OD600 growth, 16 h; growth inhibition, % (concentration not given with the values); actives 0.54% (n = 330,000); in the data active = growth inhibition above about 68%;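 note: plate controls were untreated wells for no effect and antibiotic for full effect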
RN4220 kill = S. aureus RN4220 growth inhibition. actives 0.33% (n = 330,000). inhibition, % (concentration not given with the values). OD600, 16 h; in the data active = inhibition above about 85%;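 note: plate controls were untreated cells for no effect and reference antibiotic for full effect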
Mtb UGM inh = Mtb UDP-galactopyranose mutase inhibition | purified UGM, fluorescence polarization probe displacement | AID 504406 | P9WIQ1 | actives 0.06% (n = 320,000) | inhibition, % at 10 µM; in the data active = inhibition above about 10%, passing the limit was not always enough
Target sequence (P9WIQ1 whole entry, looked up): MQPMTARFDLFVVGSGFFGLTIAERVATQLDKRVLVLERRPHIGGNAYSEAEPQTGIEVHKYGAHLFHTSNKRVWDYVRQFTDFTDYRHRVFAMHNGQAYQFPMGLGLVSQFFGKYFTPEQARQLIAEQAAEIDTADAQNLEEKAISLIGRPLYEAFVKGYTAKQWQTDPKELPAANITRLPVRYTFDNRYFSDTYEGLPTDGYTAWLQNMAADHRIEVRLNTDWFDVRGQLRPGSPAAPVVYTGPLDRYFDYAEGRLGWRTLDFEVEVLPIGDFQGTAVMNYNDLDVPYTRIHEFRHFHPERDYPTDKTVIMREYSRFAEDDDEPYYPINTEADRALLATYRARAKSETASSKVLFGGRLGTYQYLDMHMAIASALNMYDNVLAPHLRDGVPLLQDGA
Mtb hypoxia inh = inhibitors of hypoxia-regulated fluorescent reporter in Mycobacterium tuberculosis; fluorescence inhibition, % (no concentration beside the values); M. tuberculosis hypoxia-regulated fluorescent reporter, fluorescence; actives 0.1% (n = 300,000); in the data active = fluorescence inhibition mostly above about 23%, no sharp cut-off; inactive = mostly below about 17%
Rv3671c protease = inhibitors of M. tuberculosis serine protease Rv3671c | inhibition, % at 5.96 µM | actives 0.048% (n = 320,000) | AID 2606; in the data active = inhibition above about 38%;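 note: extracellular domain of Rv3671c used as enzyme; 0% = enzyme with DMSO and 100% = no enzyme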
Mtb bLac sens = beta-lactam sensitization of Mtb H37Rv | M. tuberculosis H37Rv growth with meropenem, percent inhibition | inhibition, % at 25 µM | actives 0.27% (n = 330,000) | AID 434955; call rule not given here;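 note: growth measured after seven days incubation then overnight dye step; 0% = bacteria only wells and 100% = bacteria with antibiotic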
* marks the source's active call; other numbers are inactive results; . = no result shown.

SMILES	ugtP null kill	RN4220 kill	Mtb UGM inh	Mtb hypoxia inh	Rv3671c protease	Mtb bLac sens
CCCC(=O)Nc1ccc(S(=O)(=O)N2CCCC2)cc1	-1	0	-1	1	2	-5
CN1CCN(S(=O)(=O)c2ccc(NC(=S)NC(=O)c3ccc(Cl)cc3)cc2)CC1	90*	4	.	.	.	.
Cc1cc(N/N=C/c2ccccc2O)c2ccccc2n1	.	.	1	.	5	99
O=C(O)CCCN1C(=O)/C(=C/C=C/c2ccco2)SC1=S	4	7	0	23	10	1
CCN(CC)CCN1C(=O)C(=O)C(=C(O)c2ccccc2)C1c1ccccc1F (stereo not given)	0	3	.	13	.	.
CCCN(CCC)c1nc(-c2ccccn2)nc2ccccc12	100*	99*	-1	.	.	82
O=C(NN=Cc1cc([N+](=O)[O-])ccc1O)C1CC1	80	90*	.	5	.	.
Cc1ccc(/C=C/C(=O)N2CCN(Cc3ccccc3)CC2)o1	-3	6	1	59*	1	-1
Cc1ccc(S(=O)(=O)Nc2c(C)n(C)n(-c3ccccc3)c2=O)cc1C(=O)OC(C)C(=O)c1ccccc1 (stereo not given)	22	18	.	21*	.	.
CC1(C)OC(CC(=O)O)[C@]23COC(C(=O)[C@]4(C)C2CC[C@@]2(C)C(c5ccoc5)OC(=O)C5O[C@]524)C13 (stereo not given in full)	6	9	.	4	.	.
O=C([O-])c1ccccc1-[n+]1c(-c2ccccc2)cc(-c2ccccc2)cc1-c1ccccc1	98*	98*	0	12	5	96
CC1=Nc2ccccc2/C1=C/c1sc(=N)n(-c2nccs2)c1O	98*	97*	3	6	4	94
O=C(Cc1ccccc1)Nc1cccc([N+](=O)[O-])c1	-1	0	2	13	-15	-3
FC(F)Sc1ccc(NC(=S)NCC2CCCCC2)cc1	100*	99*	-2	-2	-13	88
O=[N+]([O-])/C=C/c1cn(Cc2ccc(Cl)cc2)c2ccccc12	77	90*	-3	11	-41	4
CCCC(=O)O[C@]1(C(=O)CO)CCC2C3CCC4=CC(=O)CC[C@]4(C)C3C(O)C[C@@]21C (stereo not given in full)	1	11	.	4	.	.
Cc1ccc(-n2sc3ccccc3c2=O)cc1	100*	100*	0	11	0	100
O=C1C=C(c2ccccc2Oc2ccccc2)CC(c2ccc3c(c2)OCO3)C1 (stereo not given)	17	1	.	12	.	.
NCCCCC(C(=O)N1CCNCC1)n1cc(C(N)CC(N)=O)nn1 (stereo not given)	1	-1	.	-3	.	.
Cc1cc(C)nc(SC2=CS(=O)(=O)c3ccccc32)n1	-2	6	3	11	1	-7
CC(C)(C)c1nc(NC(=O)Nc2ccccc2)sc1Br	92*	97*	3	-3	-31	98
CN(C)C=CC(=O)Oc1ccc(Cl)cc1Cl	-2	2	.	2	.	.
COc1ccc(N2C(=O)c3cccc4c(N(C)CCO)ccc(c34)C2=O)cc1	3	3	21*	2	.	7
C[n+]1c(-c2ccccc2)cc(CCCCc2cc(-c3ccccc3)[n+](C)c(-c3ccccc3)c2)cc1-c1ccccc1	77	93*	-1	8	-10	98
Cc1ccc(S(=O)(=O)N(C)S(=O)(=O)c2ccc(C)cc2)cc1	8	3	-1	16	-3	-2
SMILES	ugtP null kill	RN4220 kill	Mtb UGM inh	Mtb hypoxia inh	Rv3671c protease	Mtb bLac sens
CC(/C=C/c1ccc2c(c1)OCO2)=NNC(=O)c1cccc([N+](=O)[O-])c1	-1	2	.	4	.	.
COC(=O)[C@@]12CCCCN1C(c1ccc(-c3ccc(OC)cc3)c(OC)c1)C1C(=O)N(C)C(=O)C12 (stereo not given in full)	-13	2	.	4	.	.
O=C(Nc1nnc(-c2ccccc2)o1)c1ccc(Cl)cc1	99*	96*	0	6	2	97
Cc1nc2c(-c3ccc(Cl)cc3)c(C)[nH]n2c(=O)c1Cc1ccccc1	100*	100*	3	6	-4	99
COc1ccc(/C=C/C(=O)c2c(O)n(CCC3=CCCCC3)c(=O)[nH]c2=O)cc1	92*	89*	3	1	5	100
Nc1c2ccccc2nc2ccccc12	3	1	-2	-1	-7	72
CCCCCCC(=O)O	6	3	.	.	-2	-10
